For 40 compounds, growth results are on record in PubChem BioAssay (NCI).

SMILES strings stand for the structures. About 83,000 compounds went through this panel and 20% of them were active in at least one assay; those are over-represented in the sample as a whole.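 For each line, cells grew in 96-well plates with the test compound present at a single concentration for 48 hours.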 Activity calls are given as the source filed them.

For this assay, the system named is LOX IMVI melanoma. The assay is described as follows: NCI-60 one-dose screen, 48 h (100 = growth as untreated, 0 = no growth, -100 = all killed). The settings on record: 10 µM unless noted. The method, then:
Growth inhibition of the LOX IMVI human tumor cell line is measured as a screen for anti-cancer activity. Cells are grown in 96 well plates and exposed to the test compound for 48 hours. Compounds are tested at a single concentration, which is 10^-5 M for most compounds. The reported endpoint is percent growth (GI% or GIPRCNT), where numbers from 0 - 100% represent growth inhibition, and numbers from -100% - 0 represent cell death. For example, a value of 40 represents 60% growth inhibition. A value of 0 means no net growth occurred over the course of the experiment. A value of -40 indicates 40% of cells at the beginning of the experiment died by the end of the experiment. A value of -100 means all cells are dead at the end of the experiment.
NCI-60 Human Tumor Cell Lines Screen was performed using the standard one-dose NCI protocol, which is described in more detail at https://dtp.cancer.gov/discovery_development/nci-60/default.htm.
Compounds with GIPRCNT values below 10 were considered active. Activity score was based on GIPRCNT using the following formula: […]
Score is 0 for GIPRCNT values of 100 or above, 50 for GIPRCNT values of 0, and 100 for GIPRCNT values of -100.
As for `CCCCC/C(=C\c1ccccc1)C1OC(C)C(C)O1` (stereo not given), the growth was 97.9% (inactive).

For the compound `Oc1cc(/C=C/c2nc(N3CCOCC3)c3cc(Cl)c(Cl)cc3n2)cc(O)c1O`, the growth was 106% (inactive).

Regarding `CC(C)=CCC/C(C)=C/CC/C(C)=C/CC/C(C)=C/CSC[C@H](NC(=O)CCCCCN1CCN(C)CC1)C(=O)NC1CCCCC1`, the growth was 68.5% (inactive).

Regarding `C/C(=N\Nc1cc(C)c2ccccc2n1)c1ccccn1`, the growth is -78.5% (active).

As to `CC[C@]12C=CCN3CC[C@@]4(c5cc([C@H]6CCC(=O)N6)c(OC)cc5N(C)[C@H]4[C@@](O)(C(=O)OC)[C@@H]1OC(C)=O)[C@@H]32`, the growth was 108% [2.5 µM] (inactive).

In the case of `CCCCCCCN(CCCCCCC)C(=N)c1ccnc2ccccc12`, the growth was -94.4% (active).

As for `CN(C)c1ccc(C(=O)c2ccc(N(C)C)c(N)c2)cc1N`, the growth was 53.9% (inactive).

With `Cc1[c-]onc1C.Cc1[c-]onc1C.[Ag].[Ag].[NH-]S(=O)(=O)c1ccc(N=Nc2cc(N=Nc3ccc(S([NH-])(=O)=O)cc3)c3c(NC(=O)C(Cl)Cl)cccc3c2OC(=O)C(Cl)Cl)cc1`, the growth is 81.4% (inactive).

In the case of `O=c1[nH]c2c3ccncc3cc(-c3cccc(Cl)c3)c2c2cnccc12`, the growth is 19.9% (inactive).

`OCCNc1nc(Nc2ccc(Cl)c(Cl)c2)nc2ccccc12`: the growth was 34.1% (inactive).

As for `COc1ccc(C2NC(=O)Nc3ccccc32)c(OC)c1` (stereo not given), the growth was 103% (inactive).

`O=C(O[C@@H]1Cc2c(O)cc(O)cc2O[C@@H]1c1cc(O)c(O)c(O)c1)c1cc(O)c2c(c1)OCO2`: the growth is 95.6% (inactive).

For `COc1cccc(-c2nn(-c3ccccc3)cc2-c2ccnc(NCCCNS(=O)(=O)c3ccc(C(F)(F)F)cc3)c2)c1`, the growth is 36% (inactive).

In the case of `Cc1cc(Cl)nc(N(CCNc2ccnc3cc(Cl)ccc23)Cc2ccco2)n1`, the growth was 22.5% (inactive).

On to `Cc1ccc(-c2nc3ccc(Cl)cc3c(=O)n2N2C(=O)CSC2c2ccccc2Cl)cc1` (stereo not given), for which the growth was 89.1% (inactive).

On to `COC(=O)[C@]12CC[C@@H](C)[C@H](C)[C@@H]1C1=CC[C@@H]3[C@@]4(C)C[C@@H](OC(C)=O)[C@H](O)[C@@](C)(CO)[C@@H]4[C@H](O)C[C@@]3(C)[C@]1(C)CC2`, for which the growth was -100% (active).

As for `Cc1cc(N(CCCNc2ccnc3cc(Cl)ccc23)Cc2ccco2)nc(Cl)n1`, the growth is 42.2% (inactive).

Take `CSc1ccc(N(C)c2nc(C)nc3c2CCC3)cc1`: the growth was 10.2% (inactive).

For the compound `O=C(CI)Nc1ccc(O)c2ccccc12`, the growth is -60.6% (active).

As for `COC(=O)[C@]12CC[C@@H](C)[C@H](C)[C@@H]1C1=CC[C@@H]3[C@@](C)(CC#N)C4=C(C[C@@]3(C)[C@]1(C)CC2)OC[C@]4(C)C=O`, the growth was -99% (active).

As for `O=C1CCN2C(=O)Nc3ccccc3C2C1` (stereo not given), the growth is 106% (inactive).

For `O=C1C=C(C(O)c2ccc(O)cc2)C(=O)c2ccccc21` (stereo not given), the growth was 83.7% (inactive).

With `COc1cc(-c2nc(-c3ccccc3)c(-c3ccccc3)[nH]2)cc(OC)c1O`, the growth was -47.7% (active).

`COc1cc2ncnc(Nc3ccc(Oc4ccnc(C)c4)c(C)c3)c2cc1NC(=O)CC1CCSS1` (stereo not given): the growth was -87.8% (active).

Turning to `Cc1ccncc1C(=O)O`, the growth was 94% (inactive).

Turning to `CCCCC[C@H]1CC=C2C(=O)C=C[C@@H]2CC=CCCCC(=O)O[C@@H](CCCCC)CC=C2C(=O)C=C[C@@H]2CC=CCCCC(=O)O[C@@H](CCCCC)CC=C2C(=O)C=C[C@@H]2CC=CCCCC(=O)O1`, the growth is -87.5% [8.75 µM] (active).

Turning to `COC(=O)c1cc(=O)nc(N/N=C/c2ccc(C)cc2)s1`, the growth was 109% (inactive).

On to `CCCCC[C@H]1C/C=C2/C(=O)C(Cl)=C[C@@H]2C/C=C\CCCC(=O)O[C@@H](CCCCC)C/C=C2/C(=O)C(Cl)=C[C@@H]2C/C=C\CCCC(=O)O1`, for which the growth is -74.7% (active).

On to `COC(=O)[C@]12CC[C@@H](C)[C@H](C)[C@@H]1C1=CC[C@@H]3[C@@]4(C)C(c5ncon5)=C[C@@](C)(CO)C4=CC[C@@]3(C)[C@]1(C)CC2`, for which the growth was -93.7% (active).

`Fc1ccc(Nc2nnc(-c3ccc(Cl)cc3)o2)cc1`: the growth was 108% (inactive).

For the compound `Nc1nc(Br)nc2c1ncn2C1CC(O)C(CO)O1` (stereo not given), the growth is 82.4% (inactive).

As for `COc1ccc(C(=O)/C=C/c2cc(-c3cc(OC)c(OC)c(OC)c3)n[nH]2)cc1OC`, the growth was -96.3% (active).

As to `CCCCC[C@H]1C/C=C2/C(=O)C=C[C@@H]2C/C=C\CCCC(=O)O[C@@H](CCCCC)C/C=C2/C(=O)C=C[C@@H]2C/C=C\CCCC(=O)O1`, the growth was -87.1% (active).

For the compound `COc1cc(-c2cc3ncccc3c3[nH]c(=O)c4cccnc4c23)cc(OC)c1OC`, the growth was 42.5% (inactive).

For the compound `Cc1cc(N=O)cc(C(C)(C)C)c1O`, the growth is 98.3% (inactive).

Consider `COc1ccc(/C(=C\c2ccc3c(c2)OCO3)C(=O)Nc2nc3ccccc3s2)cc1OC`, for which the growth was 102% (inactive).

Consider `Oc1ccc(CCC2CCCC(CCc3ccc(OCCF)cc3)N2)cc1` (stereo not given), for which the growth is 98.7% (inactive).

Consider `COc1cc(/C=C2\C(=O)N(CC(O)COc3cc(O)c4c(=O)cc(-c5ccccc5)oc4c3)c3ccccc32)cc(OC)c1O` (stereo not given), for which the growth was 80.2% (inactive).

Turning to `NCCn1cc(-c2nc(-c3c[nH]c4ncccc34)cs2)c2cc(F)ccc21`, the growth was 81.7% (inactive).

On to `Cc1cc(Cl)nc(N(CCCNc2ccnc3cc(Cl)ccc23)Cc2ccco2)n1`, for which the growth is 10.7% (inactive).
